Reference: PubChem BioAssay (NCATS)
Results filed as inconclusive are left out. A call without a number means that no potency is given here. Active and inactive are the calls of the source. Calls follow the shape of the dose curve; as a rule, active = well fitted curve in the direction sought with a large enough effect; inconclusive = small, poorly fitted or top-dose-only effect, or another doubt; inactive = no such curve, though single readings can be large; an effect the other way counts as inactive or inconclusive.

Each molecule was assayed against Rap guanine nucleotide exchange factor 3 (Homo sapiens) (UniProt O95398) (assay: Confirmatory qHTS for agonist of cAMP-regulated guanine nucleotide exchange factor 3 (EPAC1) (AID 1645881; also: nearly all actives have a fitted effect of over 75% in size; also: potency is read from the fitted curve at half-maximal effect)). Conditions: EPAC1 Rap1B BODIPY-GDP exchange fluorescence; series mostly up to 154 µM.
Chain of Rap guanine nucleotide exchange factor 3 (Homo sapiens) (O95398 whole entry, looked up): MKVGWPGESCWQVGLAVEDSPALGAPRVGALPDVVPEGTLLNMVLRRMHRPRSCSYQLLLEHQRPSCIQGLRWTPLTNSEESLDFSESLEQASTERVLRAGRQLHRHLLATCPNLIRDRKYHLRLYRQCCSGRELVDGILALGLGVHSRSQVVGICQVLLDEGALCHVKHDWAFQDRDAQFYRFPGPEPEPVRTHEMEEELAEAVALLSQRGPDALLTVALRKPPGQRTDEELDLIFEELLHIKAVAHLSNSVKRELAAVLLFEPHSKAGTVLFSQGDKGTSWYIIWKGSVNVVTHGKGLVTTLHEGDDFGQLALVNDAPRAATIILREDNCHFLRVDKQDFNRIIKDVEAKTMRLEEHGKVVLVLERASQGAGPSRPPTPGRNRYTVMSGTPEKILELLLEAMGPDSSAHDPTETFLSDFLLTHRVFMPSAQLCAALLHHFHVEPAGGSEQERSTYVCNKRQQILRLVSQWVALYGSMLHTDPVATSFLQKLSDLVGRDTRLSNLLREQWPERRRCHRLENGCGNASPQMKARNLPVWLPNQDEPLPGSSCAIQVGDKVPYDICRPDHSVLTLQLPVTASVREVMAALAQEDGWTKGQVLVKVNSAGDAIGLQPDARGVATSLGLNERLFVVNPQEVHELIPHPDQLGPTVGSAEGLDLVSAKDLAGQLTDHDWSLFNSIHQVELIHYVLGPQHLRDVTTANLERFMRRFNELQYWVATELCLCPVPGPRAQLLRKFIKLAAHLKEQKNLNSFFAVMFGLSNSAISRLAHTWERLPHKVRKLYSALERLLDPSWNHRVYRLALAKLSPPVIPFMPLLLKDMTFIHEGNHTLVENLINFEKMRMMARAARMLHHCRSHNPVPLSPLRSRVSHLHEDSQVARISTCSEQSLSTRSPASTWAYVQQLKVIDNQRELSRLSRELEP

| Compound | Potency |
| --- | --- |
| Cc1ccccc1-c1ccc2ncnc(N3CCOCC3)c2c1 | inactive |
| CCN(C(=O)c1sc2cc(OC)ccc2c1Cl)c1ccccc1 | inactive |
| Cc1nc2c(C(=O)NCCc3ccccc3)c[nH]n2c(=O)c1Cc1ccc(F)cc1Cl | inactive |
| Cc1cc2ccccn2c1C(=O)c1ccc(Cl)c([N+](=O)[O-])c1 | inactive |
| O=C(NCc1ccccc1F)c1ccc(CN2CC(=O)N3CCCCC3C2=O)cc1 (stereo not drawn) | inactive |
| OCCCCC#Cc1c(-c2ccsc2)sc2ccccc12 | inactive |
| Cc1cccc(CNC(=O)c2ccc(-c3nc(CS(=O)(=O)c4ccccc4)c(C)o3)cc2)c1 | inactive |
| COc1ccc(C2OCC3(COC(C)=O)C(C)C=C(C)C2C3C)cc1 (stereo not drawn) | inactive |
| CCCCCCOC(=O)C(C#N)c1nc2ccccc2nc1N1CCCCC1 (stereo not drawn) | inactive |
| CCOc1cc(CNc2ccc(O)cc2)ccc1OCc1ccc(Cl)cc1 | inactive |
| Cc1onc(-c2ccc3c(c2)OCO3)c1-c1ccc2[nH]ccc2c1 | inactive |
| COc1ccc(C(=S)N2CCOCC2)cc1OC(=O)c1ccccc1Cl | inactive |
| CCCCN(CCCC)c1ccc(/C=C/c2ccnc3ccccc23)cc1 | inactive |
| CSc1ccc(S(=O)(=O)NCC(=O)OCC(=O)N(C)Cc2ccccc2)cc1[N+](=O)[O-] | inactive |
| COc1cc(C)c2c(=O)cc(-c3ccccc3)oc2c1 | inactive |
| O=C(CCn1c(=O)oc2ccccc21)N(Cc1ccccc1)c1ccccc1 | inactive |
| COc1cc(/C=N/NC(=O)c2cc(O)cc(O)c2)ccc1OC(=O)c1ccccc1 | inactive |
| O=C1/C(=C\c2cccc(O)c2O)SC(=S)N1Cc1ccccc1 | inactive |
| O=C(N/N=C\c1c(O)ccc2ccccc12)c1ccc(S(=O)(=O)N2CCCCC2)cc1 | 44.7 µM (active) |
| CN(C)c1ccc(/C=C/c2c3c(nc4ccccc24)CCCC3)cc1 | inactive |

| Compound | Potency |
| --- | --- |
| COc1ccc(Br)cc1CN(C)CC(=O)Nc1c(Cl)cccc1Cl | inactive |
| COc1ccc([N+](=O)[O-])cc1-c1nc2ccccc2nc1-c1ccccc1 | inactive |
| O=C1CCC(C(=O)Nc2ccccc2N2CCCC2)=NN1 | inactive |
| COc1ncc2nc(-c3ccccc3)c(=O)n(Cc3cccs3)c2n1 | inactive |
| Cc1ccc(-c2noc(-c3nnn(CC(=O)Nc4cc(Cl)ccc4C)c3N)n2)cc1 | inactive |
| C=Nc1ccc(/C=C/c2ccnc3ccccc23)cc1 | inactive |
| O=C1/C(=C\c2cccnc2)Sc2ccccc21 | inactive |
| Cc1ccc(S(=O)c2ccc([N+](=O)[O-])c3nonc23)cc1 (stereo not drawn) | inactive |
| CCn1c2ccccc2c2cc(NC(=O)c3ccc(=O)oc3)ccc21 | 112 µM (active) |
| O=C(Nc1ccccc1N1CCCCC1)C1=COCCO1 | inactive |
| c1ccc(NN(Cc2ccccn2)c2ccccc2)cc1 | inactive |
| COc1ccc(-c2nc3ccccc3n2Cc2ccccc2)cc1 | inactive |
| CCOc1ccccc1N1CCN(C(=O)c2cc3c(s2)CCC3)CC1 | inactive |
| Cc1ccccc1SCC(=O)Nc1cc(C(F)(F)F)ccc1N1CCOCC1 | inactive |
| CC(=O)Oc1c2c(c3c(c1CC=C(C)C)O[C@@]14C(=CC5CC1C(C)(C)OC4(C/C=C(\C)C(=O)O)C5=O)C3=O)OC(C)(CCC=C(C)C)C=C2 (stereo partly drawn) | inactive |
| CN(C)c1ccc(/C=C/c2sc3ccccc3[n+]2CCCCBr)cc1 | inactive |
| Oc1ccc2ccccc2c1-c1sc(Nc2ccccc2)n[n+]1-c1ccc(F)cc1 | inactive |
| CCCCN(CCC#N)c1ccc(/C=C/c2ccnc3ccccc23)cc1 | inactive |
| Cc1cc(Br)cc(C=Nc2ccc(N3CCOCC3)cc2)c1O | inactive |

The molecules below were run against Rap guanine nucleotide exchange factor 4 (Homo sapiens) (UniProt Q8WZA2) (assay: Confirmatory qHTS for agonist of cAMP-regulated guanine nucleotide exchange factor 4 (EPAC2) (AID 1645884;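 also: nucleotide exchange releases bodipy-GDP from Rap1 and this lowers its fluorescence; nearly all actives have a fitted effect of over 65% in size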)). Conditions: EPAC2 GEF activity, Rap1B-BODIPY-GDP fluorescence; series mostly up to 154 µM.
Chain of Rap guanine nucleotide exchange factor 4 (Homo sapiens) (Q8WZA2 whole entry, looked up): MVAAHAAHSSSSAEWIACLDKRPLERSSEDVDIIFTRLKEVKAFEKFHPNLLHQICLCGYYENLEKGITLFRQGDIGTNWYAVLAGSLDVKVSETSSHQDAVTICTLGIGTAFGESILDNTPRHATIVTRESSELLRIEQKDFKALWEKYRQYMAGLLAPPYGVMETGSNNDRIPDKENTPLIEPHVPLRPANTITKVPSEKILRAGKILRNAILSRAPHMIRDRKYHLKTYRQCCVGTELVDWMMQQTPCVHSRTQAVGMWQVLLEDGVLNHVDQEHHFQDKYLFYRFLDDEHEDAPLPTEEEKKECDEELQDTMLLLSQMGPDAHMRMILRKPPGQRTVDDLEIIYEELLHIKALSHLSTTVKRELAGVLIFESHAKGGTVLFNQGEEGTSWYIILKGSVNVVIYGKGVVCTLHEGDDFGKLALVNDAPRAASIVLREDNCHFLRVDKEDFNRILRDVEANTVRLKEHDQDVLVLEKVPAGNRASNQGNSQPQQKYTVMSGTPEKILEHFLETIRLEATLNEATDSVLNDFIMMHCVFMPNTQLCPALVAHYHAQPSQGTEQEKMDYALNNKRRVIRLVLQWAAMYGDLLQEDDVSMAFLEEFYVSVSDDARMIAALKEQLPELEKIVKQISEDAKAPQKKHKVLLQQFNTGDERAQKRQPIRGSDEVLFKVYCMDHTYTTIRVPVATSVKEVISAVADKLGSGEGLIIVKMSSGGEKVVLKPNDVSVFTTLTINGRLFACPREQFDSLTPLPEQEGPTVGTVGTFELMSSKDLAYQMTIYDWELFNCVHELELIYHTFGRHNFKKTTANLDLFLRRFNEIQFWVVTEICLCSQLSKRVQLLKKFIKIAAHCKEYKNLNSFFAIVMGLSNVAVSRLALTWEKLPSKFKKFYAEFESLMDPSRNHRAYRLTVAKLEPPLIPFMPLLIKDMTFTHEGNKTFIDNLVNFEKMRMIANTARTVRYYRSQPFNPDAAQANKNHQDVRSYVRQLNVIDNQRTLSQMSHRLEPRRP

| Compound | Potency |
| --- | --- |
| Cc1ccccc1-c1ccc2ncnc(N3CCOCC3)c2c1 | inactive |
| COc1ccc(C2OCC3(COC(C)=O)C(C)C=C(C)C2C3C)cc1 (stereo not drawn) | inactive |
| COc1cc(C)c2c(=O)cc(-c3ccccc3)oc2c1 | inactive |
| COc1ncc2nc(-c3ccccc3)c(=O)n(Cc3cccs3)c2n1 | inactive |
| CC(=O)Oc1c2c(c3c(c1CC=C(C)C)O[C@@]14C(=CC5CC1C(C)(C)OC4(C/C=C(\C)C(=O)O)C5=O)C3=O)OC(C)(CCC=C(C)C)C=C2 (stereo partly drawn) | inactive |
| Oc1ccc2ccccc2c1-c1sc(Nc2ccccc2)n[n+]1-c1ccc(F)cc1 | inactive |

These molecules were tested against Rap guanine nucleotide exchange factor 4 (Homo sapiens) (UniProt Q8WZA2) (assay: Confirmatory qHTS for antagonist of cAMP-regulated guanine nucleotide exchange factor 4 (EPAC2) (AID 1645885; also: nearly all actives have a fitted effect of over 25% in size; also: potency is read from the fitted curve at half-maximal effect)). Conditions: EPAC2 Rap1B-BODIPY-GDP exchange fluorescence, biochemical; series mostly up to 12.7 µM.

| Compound | Potency | outcome |
| --- | --- | --- |
| CCN(C(=O)c1sc2cc(OC)ccc2c1Cl)c1ccccc1 | inactive |  |
| Cc1nc2c(C(=O)NCCc3ccccc3)c[nH]n2c(=O)c1Cc1ccc(F)cc1Cl | inactive |  |
| Cc1cc2ccccn2c1C(=O)c1ccc(Cl)c([N+](=O)[O-])c1 | inactive |  |
| O=C(NCc1ccccc1F)c1ccc(CN2CC(=O)N3CCCCC3C2=O)cc1 (stereo not drawn) | inactive |  |
| OCCCCC#Cc1c(-c2ccsc2)sc2ccccc12 | inactive |  |
| Cc1cccc(CNC(=O)c2ccc(-c3nc(CS(=O)(=O)c4ccccc4)c(C)o3)cc2)c1 | inactive |  |
| CCCCCCOC(=O)C(C#N)c1nc2ccccc2nc1N1CCCCC1 (stereo not drawn) | inactive |  |
| CCOc1cc(CNc2ccc(O)cc2)ccc1OCc1ccc(Cl)cc1 | inactive |  |
| Cc1onc(-c2ccc3c(c2)OCO3)c1-c1ccc2[nH]ccc2c1 | inactive |  |
| COc1ccc(C(=S)N2CCOCC2)cc1OC(=O)c1ccccc1Cl | inactive |  |
| CCCCN(CCCC)c1ccc(/C=C/c2ccnc3ccccc23)cc1 | inactive |  |
| CSc1ccc(S(=O)(=O)NCC(=O)OCC(=O)N(C)Cc2ccccc2)cc1[N+](=O)[O-] | inactive |  |
| O=C(CCn1c(=O)oc2ccccc21)N(Cc1ccccc1)c1ccccc1 | inactive |  |
| COc1cc(/C=N/NC(=O)c2cc(O)cc(O)c2)ccc1OC(=O)c1ccccc1 | 3.38 µM (active) |  |
| O=C1/C(=C\c2cccc(O)c2O)SC(=S)N1Cc1ccccc1 | inactive |  |
| O=C(N/N=C\c1c(O)ccc2ccccc12)c1ccc(S(=O)(=O)N2CCCCC2)cc1 | inactive |  |
| CN(C)c1ccc(/C=C/c2c3c(nc4ccccc24)CCCC3)cc1 | inactive |  |

| Compound | Potency | outcome |
| --- | --- | --- |
| COc1ccc(Br)cc1CN(C)CC(=O)Nc1c(Cl)cccc1Cl | 13.5 µM (active) |  |
| COc1ccc([N+](=O)[O-])cc1-c1nc2ccccc2nc1-c1ccccc1 | 0.0301 µM (active) |  |
| O=C1CCC(C(=O)Nc2ccccc2N2CCCC2)=NN1 | inactive |  |
| Cc1ccc(-c2noc(-c3nnn(CC(=O)Nc4cc(Cl)ccc4C)c3N)n2)cc1 |  | inactive [at 12.7 µM] |
| C=Nc1ccc(/C=C/c2ccnc3ccccc23)cc1 | inactive |  |
| O=C1/C(=C\c2cccnc2)Sc2ccccc21 | inactive |  |
| Cc1ccc(S(=O)c2ccc([N+](=O)[O-])c3nonc23)cc1 (stereo not drawn) | inactive |  |
| CCn1c2ccccc2c2cc(NC(=O)c3ccc(=O)oc3)ccc21 |  | inactive [at 12.7 µM] |
| O=C(Nc1ccccc1N1CCCCC1)C1=COCCO1 | inactive |  |
| c1ccc(NN(Cc2ccccn2)c2ccccc2)cc1 | inactive |  |
| COc1ccc(-c2nc3ccccc3n2Cc2ccccc2)cc1 | inactive |  |
| CCOc1ccccc1N1CCN(C(=O)c2cc3c(s2)CCC3)CC1 | inactive |  |
| Cc1ccccc1SCC(=O)Nc1cc(C(F)(F)F)ccc1N1CCOCC1 | 2.39 µM (active) |  |
| CN(C)c1ccc(/C=C/c2sc3ccccc3[n+]2CCCCBr)cc1 | inactive |  |
| CCCCN(CCC#N)c1ccc(/C=C/c2ccnc3ccccc23)cc1 | inactive |  |
| Cc1cc(Br)cc(C=Nc2ccc(N3CCOCC3)cc2)c1O | inactive |  |
